Measurements published in PubChem BioAssay (NCI).
The panel holds about 79,000 compounds, 15% with a hit somewhere; the sample as a whole holds those more often. Values without a mark were called inactive. The source made the active and inactive calls. Rule as the data show it: active = growth inhibition above about 70%; inactive = the rest.

Columns and labels:
[1] = NCI Yeast Anticancer Drug Screen. Data for the rad50 strain (AID 155);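 also: 0% = growth of vehicle-only cultures of the same strain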; details: S. cerevisiae rad50 strain growth inhibition, stronger effect = higher value
Summary of the method: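 Yeast carrying a defined DNA repair defect were exposed to test compounds, and growth was compared with vehicle-treated controls to give percent inhibition.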

[2] = NCI Yeast Anticancer Drug Screen. Data for the mec2-1 strain (AID 157); details: S. cerevisiae mec2-1 strain, stronger effect = higher value
Summary of the method: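 Each compound was tested on mec2-1 yeast, a strain altered in DNA damage repair or cell cycle control. Growth inhibition is reported relative to vehicle.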

[3] = NCI Yeast Anticancer Drug Screen. Data for the sgs1 mgt1 strain (AID 161);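 also: 0% = growth of cultures given vehicle only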; details: S. cerevisiae sgs1 mgt1 strain, stronger effect = higher value
Summary of the method: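 Mutant yeast exposed to compound; growth scored against vehicle-only wells.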

[4] = NCI Yeast Anticancer Drug Screen. Data for the cln2 rad14 strain (AID 165);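 also: 0% = growth equal to vehicle treated cultures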; details: S. cerevisiae cln2 rad14 strain, stronger effect = higher value
Summary of the method: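 Test compounds were added to cln2 rad14 yeast cultures; inhibition of growth was then determined by comparison with vehicle treatment.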

[5] = NCI Yeast Anticancer Drug Screen. Data for the bub3 strain (AID 167); details: S. cerevisiae bub3 mutant strain, stronger effect = higher value
Summary of the method: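 Compounds were applied to a genetically altered yeast strain carrying a cell-cycle control defect. Growth inhibition was scored against vehicle-treated controls.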

[6] = NCI Yeast Anticancer Drug Screen. Data for the mlh1 rad18 strain (AID 175); details: S. cerevisiae mlh1 rad18 strain growth inhibition, stronger effect = higher value
Summary of the method: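 Inhibition values reflect reduced growth of mutant yeast versus vehicle-treated controls following compound exposure; the mutations affect DNA damage repair.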

[7] = at 5.0 µM (retest, dose inferred, filed as 0.5)
[8] = at 50.0 µM (retest, dose inferred, filed as 5.0)

| Structure (SMILES) | growth inhibition [1, 7] | growth inhibition [1, 8] | growth inhibition ([1]; at 50.0 µM) | growth inhibition [2, 7] | growth inhibition [2, 8] | growth inhibition ([2]; at 50.0 µM) | growth inhibition [3, 7] | growth inhibition [3, 8] | growth inhibition ([3]; at 50.0 µM) | growth inhibition [4, 7] | growth inhibition [4, 8] | growth inhibition ([4]; at 50.0 µM) | growth inhibition [5, 7] | growth inhibition [5, 8] | growth inhibition ([5]; at 50.0 µM) | growth inhibition [6, 7] | growth inhibition [6, 8] | growth inhibition ([6]; at 50.0 µM) |
| --- | --- | --- | --- | --- | --- | --- | --- | --- | --- | --- | --- | --- | --- | --- | --- | --- | --- | --- |
| CN=c1ss/c(=N\C(=S)N(C)C)n1-c1ccccc1 | -10% | -10% | -17.1% | -11% | 7% | -7.45% | 13% | -20% | -18.6% | 8% | 13% | 4.45% | 4% | 7% | 42.5% | -20% | 3% | -22.5% |
| O=C1C=CC(=O)c2ccc(=O)ccc21 | 38% | 99% (active) | 22.6% | 25% | 99% (active) | -1.45% | 38% | 99% (active) | 25.9% | 20% | 98% (active) | 28.4% | 27% | 99% (active) | -1.35% | 71% (active) | 98% (active) | 51.2% |
| CC#CC(=O)Nc1ccccc1CC(c1c[nH]c2ccccc12)c1c[nH]c2ccccc12 | 50% | 50% | 75.4% (active) | 31% | 31% | 55.1% | 40% | 40% | 67.5% | 19% | 19% | 67.7% | 32% | 32% | 60.8% | 35% | 35% | 53.8% |
| CC(=O)n1c(=S)n(C(C)=O)c2ccccc21 | 2% | 83% (active) | 51.5% | -16% | 89% (active) | 54.4% | -24% | 76% (active) | 40.2% | 10% | 39% | 67.8% | -23% | 76% (active) | 71.1% (active) | -13% | 94% (active) | 30.1% |
| O=C1c2cc(F)ccc2-c2c(F)cc(F)c(F)c21 | 8% | 7% | 82.3% (active) | 6% | 5% | 55.9% | 2% | 4% | 41% | 3% | -6% | 34.9% | -7% | -14% | 5.95% | 4% | 7% | 46.8% |
| CC(C)c1ccc(O)c(O)c(=O)c1 (tested in a mixture with another compound) | 99% (active) | 100% (active) | 99.5% (active) | 100% (active) | 100% (active) | 99.7% (active) | 99% (active) | 99% (active) | 99.5% (active) | 97% (active) | 99% (active) | 99.1% (active) | 99% (active) | 100% (active) | 99.3% (active) | 99% (active) | 99% (active) | 99.3% (active) |
| CC(O)C1CCCC[N+]1(C)C (stereo not given) | 1% | -3% | 0.05% | 5% | 8% | -6.9% | -1% | -36% | 51.5% | -5% | -6% | -7.6% | -11% | -8% | 9.45% | -17% | -3% | -18.6% |
| Cc1[nH]nc(C(F)(F)F)c1N=NN1CCOCC1 | 62% | 99% (active) | 99.2% (active) | 89% (active) | 99% (active) | 99.7% (active) | 55% | 99% (active) | 99.5% (active) | 47% | 99% (active) | 99.5% (active) | 19% | 99% (active) | 99.4% (active) | 79% (active) | 99% (active) | 99.5% (active) |
| Cc1cccc(-c2nnc(-c3cccc(C)c3)o2)c1 | 39% | 44% | 54.8% | 30% | 43% | 14.7% | 19% | 47% | 63.6% | 53% | 33% | 43.2% | 54% | 66% | 55% | 32% | 44% | 23.4% |
| CCCCCCC(=O)OCCN(CCOC(=O)CCCCCC)C(=O)C(C)OC(=O)CCCCCC (stereo not given) | 2% | 56% | 91.7% (active) | 4% | 19% | 85.4% (active) | 2% | 62% | 98.4% (active) | 1% | 18% | 66.2% | -1% | 66% | 98.2% (active) | -3% | 58% | 97.6% (active) |
